Screens deposited in PubChem by National Center for Advancing Translational Sciences (NCATS).
Sampled rows, rich in hits. Any-hit rate of the full collection: about 3.6%.
TDP43 rescue – qHTS of TDP-43 Inhibitors; TDP-43 expressing yeast growth rescue, BacTiter-Glo, 24 h; Potency, µM (titrated, usually from 46.1 µM), without a hit: top-dose growth rescue (activation), actives largely listed as activators; hit rate 1.8% among 410,000; note: % of control where 0% means no effect; nearly all actives have a fitted effect of over 50% in size
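Growth rescue of TDP-43-toxic yeast measured as ATP luminescence (BacTiter-Glo). Cells grown to mid-log in raffinose, induced in galactose at OD600=0.02, exposed to compound 24 hr at 30 deg C.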
ClpP mod – qHTS Assay for Activators of ClpP. ATP-dependent Clp protease proteolytic subunit (Bacillus subtilis (strain 168)), P80244. purified B. subtilis ClpP, FRET peptide cleavage, 20 min. Potency, µM (doses to about 57.5 µM), for inactives: top-dose activity change, negative = active. hit rate 1.9% among 340,000; active = well fitted falling curve with a large enough effect; inconclusive = small, poorly fitted or top-dose-only effect; inactive = no such curve, though single readings can be large or run the other way; note: the source files actives as falling curves though it sought activators and does not explain the sign; nearly all actives have a fitted effect of over 65% in size
Target sequence (P80244 whole entry, looked up): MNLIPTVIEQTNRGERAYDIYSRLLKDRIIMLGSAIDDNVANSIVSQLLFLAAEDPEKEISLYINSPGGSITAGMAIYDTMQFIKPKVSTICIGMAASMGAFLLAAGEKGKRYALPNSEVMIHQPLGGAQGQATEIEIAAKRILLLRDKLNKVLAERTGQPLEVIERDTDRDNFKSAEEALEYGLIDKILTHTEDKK
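Buffer: 100 mM Tris/HCl pH8, 100 mM KCl, 0.05% low protease BSA, 2.5% glycerol, 0.01% Tween-20. ClpP 10 microg/mL final; 20 min RT; delta FRET normalized to ADEP and DMSO controls.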
MmCpn inh – Inhibitors of TCP-1 ring complex (TRiC) of Methanococcus maripaludis (MmCpn): qHTS | Chaperonin Mm-Cpn (Methanococcus maripaludis) | purified Mm-Cpn ATPase, ADP Transcreener TR-FRET | Potency, µM (highest dose often 76.9 µM), for inactives: at the top dose activity, negative = inhibition, most hits filed as inhibitors | hit rate 0.031% among 330,000 | AID 504842, 2011; note: % is set by controls: 0 for no effect and ±100 for the full control effect; nearly all actives have a fitted effect of over 80% in size
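Compound-treated chaperonin, 25 nM final, turns over 10 uM ATP at 37°C for 30 min following a 10 min preincubation; ADP generated competes with ADP-d2 for Eu-cryptate antibody, lowering FRET.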
aSyn yeast inh – qHTS of alpha-syn Inhibitors; Yeast expressing alpha-synuclein, growth rescue, BacTiter-Glo, 24 h; Potency, µM (doses to about 46.1 µM), for inactives: at the top dose growth rescue (activation), usual class: activators; hit rate 0.14% among 370,000; AID 652106, 2013; note: % of control where 0% means no effect; nearly all actives have a fitted effect of over 65% in size
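Rescue of yeast growth: cells expressing toxic alpha-synuclein, induced in galactose at OD600 0.02, incubated with compound 24 h at 30 C. ATP luminescence quantified growth; inhibitors of toxicity appear as activators.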
Abeta yeast res – qHTS for compounds that reverse cellular toxicity of Amyloid beta (A-beta) peptide in yeast: Primary Screen | Potency, µM (top dose mostly 46.1 µM), usual class: activators | hit rate 0.063% among 410,000 | yeast expressing A-beta42, growth rescue, OD600, 48 h; response scale: 0% DMSO, 100% iron-clioquinol control | AID 1347071, 2019; note: nearly all actives have a fitted effect of over 55% in size
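Yeast A-beta toxicity model in growth medium with pinned compounds, 48 h at 30 C; growth read as absorbance at 600 nm. Normalized to FeCl3/clioquinol equimolar mix (positive) and DMSO (negative).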
FUS suppressor – qHTS for Suppressors of FUS Proteinopathy: Primary screen using FUS-linked yeast assay | S. cerevisiae FUS-expressing, growth rescue, OD600, 24 h | hit rate 0.24% among 390,000 | Potency, µM (top dose mostly 76.6 µM), usual class: activators;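 note: plate controls were DMSO vehicle for no effect and reference control for full effect; nearly all actives have a fitted effect of over 55% in size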
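FUS-expressing yeast, raffinose-pregrown, induced in 2% galactose minimal medium at OD 0.005; compounds in a dilution series, 24hr at 30C. Growth restoration read as absorbance at 600 nm. CP55940 positive control, DMSO negative.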
* = called active by the depositor; i = inactive; u = inconclusive; x = no result shown; ! = not active in a repeat; [ ] = remark or other dose. Unless noted, calls come from the whole dose curve; as a rule, active = well fitted curve in the direction sought with a large enough effect; inconclusive = small, poorly fitted or top-dose-only effect, or another doubt; inactive = no such curve, though single readings can be large; an effect the other way counts as inactive or inconclusive. Potency is the fitted concentration of half-maximal effect.

SMILES	TDP43 rescue	ClpP mod	MmCpn inh	aSyn yeast inh	Abeta yeast res	FUS suppressor
COCCCNC(=O)c1cn(CC(C)C)c(=O)c2c1c1ccccc1n2C	-4.6%	31.6µM*	0.3%	-1.5%	i	u
COCCN1C(=O)C(=O)/C(=C(/O)c2ccc(S(=O)(=O)N3CCOCC3)cc2)C1c1cccc(OC)c1 (stereo not given)	-8.0%	-2.1%	1.0%	-7.2%	i	5.01µM*
O=S(=O)(c1ccc(Cl)cc1)c1snnc1-c1ccccc1	u	-1.2%	-0.8%	-5.3%	i	i
CN(C(=O)c1oc(=O)c2ccccc2c1-c1ccccc1)c1cccc(Cl)c1	25.1µM*	-7.8%	x	x	i	i
O=[N+]([O-])c1cccc(C=NNc2ccc3ccccc3n2)c1O	u	0.8%	x	2µM*	i	x
CCCCC#CC(CC)NCc1ccc(OC)cc1OC (stereo not given)	x	x	x	x	x	i
COc1ccc(N=c2oc3cc(O)ccc3cc2C(=O)NCC2CCCO2)c(OC)c1 (stereo not given)	-6.7%	25.1µM*	-0.4%	1.4%	i	i
CNc1ncc(C(=O)c2ccc(Cl)cc2)s1	10µM*	-2.0%	-2.9%	-2.9%	i	i
Cc1cc(C)cc(NC(=O)c2cc(S(=O)(=O)N3CCc4ccccc43)cn2C)c1	10.9%	69.6%	x	x	i	i
Cc1ccc(C(=O)Nc2nc3c(s2)CCCC3)o1	14.1µM*	-1.0%	0.0%	-27.1%	i	i
Cc1oc(-c2ccccc2Cl)nc1CS(=O)CC(=O)N1CCN(c2cccc(C(F)(F)F)c2)CC1 (stereo not given)	u	1.4%	x	x	i	25.1µM*
CCN1CCN(C(c2ccccc2Cl)c2c(O)cc(C)n(CCOC)c2=O)CC1 (stereo not given)	-5.6%	1.1%	x	x	i	i
COC(=O)[C@]12C[C@H](CC(=O)NCc3ccccc3)C(=O)N(Cc3ccc(Cl)cc3Cl)C1=C[C@H](C1CCCC1)O[C@@H]2C	x	x	x	x	x	i
O=C(Nc1nnc(Cc2ccccc2)s1)c1ccccc1	x	x	0.1%	-5.6%	i	i
O=C1c2ccccc2-c2cc(Br)ccc2NC1O (stereo not given)	u	1.8%	x	22.4µM*	i	i
Cc1c(C(=O)N2CCC2)oc2c(F)cccc12	20.1%	12.6µM*	0.4%	-4.9%	i	i
CC(C(=O)Nc1ncc2c(n1)CC(C)(C)CC2=O)N1C(=O)c2ccccc2C1=O (stereo not given)	-0.5%	28.2µM*	0.3%	0.5%	i	i
O=C(C#Cc1ccccc1)c1ccc([N+](=O)[O-])cc1	11.2µM*	1.0%	1.2%	-14.4%	i	i
O=C(NC(=S)NCc1ccccc1)c1cccc(Cl)c1	15.8µM*	-2.3%	0.9%	1.1%	i	i
Cc1cc(C)c2c(n1)sc1c(N3CCCCC3)ncnc12	4.2%	x	1.0%	-8.7%	i	i
O=C(O)c1ccc([N+](=O)[O-])cc1-c1cc([N+](=O)[O-])ccc1C(=O)O	1.3%	x	x	-0.2%	i	i
COc1ccc(-c2nc3ccc(NC(C)=O)cc3c(=O)n2Cc2cccc(Cl)c2)cc1COc1ccc(NC(C)=O)cc1	x	-24.0%	x	2.4%	x	x
CCCSCC(=O)Nc1ncc2c(n1)-c1ccccc1CC2	-0.6%[9.22 µM]	x	-6.3%	5.8%	i	i
Cc1ccc(NC(=O)c2c3c(nc4ccccc24)C(=O)N(C2CCCCC2)C3)cc1F	23.2%	3.2%	x	x	i	i
CCN(Cc1ccccc1)C(=O)Cn1ncc2c(=O)oc3ccc(C)cc3c21	u	1.1%	x	x	i	i
SMILES	TDP43 rescue	ClpP mod	MmCpn inh	aSyn yeast inh	Abeta yeast res	FUS suppressor
CCN(C(=O)c1cnc(N2CCN(c3ncccn3)CC2)c2ccccc12)c1cccc(Cl)c1	u	-4.1%	-1.4%	-18.3%	i	i
Cc1cccc(-c2nnc3n2N=C(c2ccccc2Br)CS3)c1	20µM*	-0.6%	-0.2%	7.3%	i	i
CN1C2=N[C@H](c3ccc(Br)cc3)CC(=O)N2/C(=C\c2ccccc2)[C@@H]1c1ccccc1	x	x	x	x	x	i
Cc1nc2c(OCCC3CCCCC3)cccn2c1N(C)C(=O)CCC1CCCC1	35.5µM*	-0.5%	x	-50.3%	i	i
COC(=O)[C@]12CCCCC=C1N(CCC1=CCCCC1)C(=O)[C@H](CC(=O)NCc1ccccc1)C2	35.5µM*	-0.9%	x	21.7%	i	i
CC(=O)Nc1ccc(NC(=O)c2oc3c(c2C)-c2nn(Cc4ccccc4Cl)cc2CC3)cc1	9.5%	20µM*	x	x	i	u
Cc1ccc(-c2onc(C)c2C)cc1S(=O)(=O)N1CCCCC1	22.4µM*	-2.3%	x	x	i	i
COC(=O)C1=C(C)NC(C)=C(C(=O)OC)C1c1cn(-c2ccccc2)nc1-c1ccco1	u	28.2µM*	-1.3%	2.1%	i	u
COc1ccc(NC(=O)CSc2nc(-c3ccc(OC)cc3)cc(=O)[nH]2)cc1	6.3%	-0.3%	x	x	i	i
O=C(Nc1nnc(C2=COCCO2)o1)c1cccc(Br)c1	u	0.6%	-0.5%	u	u	i
O=C(Nc1ccc(Cl)c(C(F)(F)F)c1)N1CCCC(O)C1 (stereo not given)	-3.0%	-1.1%	-4.9%	5.5%	i	i
Cc1ccc2oc(-c3ccc(NC(=O)COc4ccccc4)cc3O)nc2c1	x	4.1%	x	-4.5%	x	x
CCN(CC)S(=O)(=O)c1ccc(OC)c(NC(=O)C(C)Oc2ccc3c(C)cc(=O)oc3c2)c1 (stereo not given)	0.3%	25.1µM*	-21.8%	-0.6%	i	u
O=C(c1nc2nc(-c3ccc(Cl)cc3)cc(C(F)(F)F)n2n1)N1CCOCC1	12.0%	17.8µM*	-5.0%	3.1%	i	i
O=C(CSc1ncnc2sccc12)NCc1ccc2c(c1)OCO2	15.8µM*	-1.0%	-3.6%	u	i	i
CCOC(=O)c1ccc(-n2c(CCC(=O)O)ccc2-c2cccs2)cc1	26.0%	x	-8.6%	20µM*	i	i
Cc1ccc(-c2cc(-c3nnc(SCC(=O)Nc4cccc5ccccc45)n3N)[nH]n2)cc1	x	x	x	x	x	i
Cc1ccc(NC(=O)C(Cc2ccccc2)n2cccc2)c(C)c1 (stereo not given)	28.6%	-1.3%	x	x	i	i
Cc1cccc(CSCCNC(=S)Nc2ccccc2)c1	15.8µM*	25.1µM*	-0.2%	-2.7%	i	x
COc1ccc(C2C(=O)N(C3CCCCCC3)CC(=O)N2Cc2ccccc2)cc1 (stereo not given)	-3.3%	1.6%	x	x	i	i
